Compounds with a hit are over-represented: about 9.5% of the library has one in this group of screens.
Tau ThT inhib – inhibitors of human tau fibril formation, thioflavin T binding; P10636; recombinant tau K18 P301L, heparin-induced fibrillization, ThT fluorescence; Potency, µM (titrated, usually from 57.4 µM), hits mostly inhibitors; hit rate 2.1% among 270,000; note: nearly all actives have a fitted effect of over 55% in size
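Using a mix of unlabeled (15 uM) and Alexa 594-labeled (0.24 uM) tau K18 P301L, heparin-triggered fibrillization over 6 hr at 37 C was scored by ThT fluorescence.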
Tau fluor counter – counter-screen for tau fibril formation inhibitors; tau K18 P301L (four-repeat tau fragment) Alexa594 fluorescence, heparin fibrillization; Potency, µM (doses to about 57.7 µM); hit rate 0.93% among 280,000; AID 1463; note: nearly all actives have a fitted effect of over 55% in size
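Human K18 P301L tau (15 uM unlabeled plus 0.24 uM Alexa 594-labeled, final) in 100 mM sodium acetate pH 7 was mixed with compound and 20 uM heparin and incubated 6 hr at 37 C.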
HPGD inh – HPGD (human) dehydrogenase inhibition; P15428; purified HPGD, NADH fluorescence kinetic, PGE2 substrate; Potency, µM, usual class: inhibitors; hit rate 4.3% among 150,000; AID 894; active = well fitted inhibition curve with a large enough effect, not every such curve was filed as active; inconclusive = small, poorly fitted or top-dose-only effect, or another doubt; inactive = no such curve, though single readings can be large or run the other way
Target sequence (P15428 whole entry, looked up): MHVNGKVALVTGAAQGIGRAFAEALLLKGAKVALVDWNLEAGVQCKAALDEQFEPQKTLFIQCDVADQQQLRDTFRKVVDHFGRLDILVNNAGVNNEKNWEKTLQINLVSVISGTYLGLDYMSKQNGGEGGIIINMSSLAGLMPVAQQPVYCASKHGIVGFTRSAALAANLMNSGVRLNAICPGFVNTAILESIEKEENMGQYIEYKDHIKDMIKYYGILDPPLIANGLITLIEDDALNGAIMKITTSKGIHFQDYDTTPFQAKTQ
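20 nM HPGD preincubated 15 min at room temperature with compound in 50 mM Tris-HCl pH 8, 0.01% Tween 20. Started with 1 mM NAD+ and 30 uM prostaglandin E2; NADH fluorescence (360/450 nm) read 5 times over 30-s intervals, last minus first.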
Tau fibril FP – blocks human tau fibril formation measured by polarization; P10636; K18 P301L tau heparin fibrillization, Alexa594 FP, 6 h; Potency, µM (series often up to 57.7 µM), most hits filed as inhibitors; hit rate 0.39% among 280,000; note: nearly all actives have a fitted effect of over 55% in size
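FP of Alexa 594-tau after heparin (20 uM) induction. Substrate: human K18 P301L, 15 uM unlabeled, 0.24 uM labeled. Buffer 100 mM sodium acetate pH 7. 6 hr, 37 C.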
NPSR antagonist – blocks cAMP signaling of the human neuropeptide S receptor; Q6W5P4; CHO-NPSR cells, cAMP TR-FRET, antagonist mode; Potency, µM (series often up to 38.3 µM), hits mostly inhibitors; hit rate 1% among 220,000; note: nearly all actives have a fitted effect of over 50% in size
Target sequence (Q6W5P4 whole entry, looked up): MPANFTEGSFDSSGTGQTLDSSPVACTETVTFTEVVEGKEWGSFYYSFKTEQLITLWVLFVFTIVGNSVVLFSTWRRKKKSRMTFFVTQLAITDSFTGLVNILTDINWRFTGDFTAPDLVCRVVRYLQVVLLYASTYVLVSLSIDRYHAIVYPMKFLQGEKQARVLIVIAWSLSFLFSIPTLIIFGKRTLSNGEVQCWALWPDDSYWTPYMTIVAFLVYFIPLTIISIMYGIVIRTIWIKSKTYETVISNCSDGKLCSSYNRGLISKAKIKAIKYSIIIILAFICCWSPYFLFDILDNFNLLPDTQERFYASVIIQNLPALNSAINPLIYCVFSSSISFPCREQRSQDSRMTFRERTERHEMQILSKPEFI
ALDH1A1 block – inhibitors of human aldehyde dehydrogenase 1A1; Potency, µM (doses to about 75.3 µM), hits mostly inhibitors; Purified ALDH1A1, NADH fluorescence, propionaldehyde substrate; AID 1030; hit rate 7.3% among 220,000; active = well fitted inhibition curve with a large enough effect, not every such curve was filed as active; inconclusive = small, poorly fitted or top-dose-only effect, or another doubt; inactive = no such curve, though single readings can be large or run the other way
A number is an active result; i = inactive; ? = inconclusive; nt = no result shown; [ ] = dose if it differs, or a comment. Unless noted, calls come from the whole dose curve; as a rule, active = well fitted curve in the direction sought with a large enough effect; inconclusive = small, poorly fitted or top-dose-only effect, or another doubt; inactive = no such curve, though single readings can be large; an effect the other way counts as inactive or inconclusive.

SMILES	Tau ThT inhib	Tau fluor counter	HPGD inh	Tau fibril FP	NPSR antagonist	ALDH1A1 block
O=C(CSc1nnc(Cc2ccccc2)n1-c1ccc(F)cc1)N1CCOCC1	i	i	i	i	i	i
Oc1nc(Nc2cccc(Cl)c2)sc1/C=C1\C=Nc2ccccc21	6.31µM	5.01µM[quencher]	nt	?	i	i
Cc1nnc(N/N=C/c2cccc(OCc3ccc(Cl)c(Cl)c3)c2)n1N	13µM	25µM[quencher]	i	i	i	i
COc1ccc(-c2coc3cc(O)ccc3c2=O)c(OC)c1O	i	i	?	i	nt	?
CCCCNC(=O)CNC(=S)N(CCCN1CCOCC1)Cc1cccs1	i	i	i	i	i	i
CC(C)Cn1c(=O)c2sccc2n2c(CCCC(=O)Nc3ccc(Cl)cc3)nnc12	i	i	nt	i	nt	nt
Cn1c(-c2ccc(F)cc2)cnc1NCc1ccc(C#N)cc1	i	i	i	i	i[7.67 µM]	5µM
CC1CN2C(CCC(C)C2c2ccc(Br)cc2)C(=O)O1 (stereo not drawn)	i[11.5 µM]	i[11.6 µM]	nt	?	nt	i[13.5 µM]
c1ccc(N/N=C(\Cc2ncc[nH]2)c2ccccc2)cc1	?	?	nt	i	i	7.08µM
Cc1sc2nc(SCC(=O)NCCO)n(-c3ccccc3)c(=O)c2c1C	i	i	nt	i	i	?
O=C(COc1ccccc1[N+](=O)[O-])N1CCC(c2nc3ccccc3o2)CC1	i	i	nt	i	nt	nt
CN(C)c1ccc(N/C=C/C(=O)c2ccc(F)cc2)cc1	2µM	?	i	i	i	i
CC(=O)Nc1ccc(S(=O)(=O)N2CCN(Cc3cccs3)CC2)cc1	i	i	nt	i	i	?
OCCC1CN(C2CCN(c3ccccc3F)CC2)CCN1Cc1ccccc1 (stereo not drawn)	i	i	nt	i	i	i
Cc1ccc(/C=N\NC(=O)C2COc3cc4ccccc4cc3O2)o1 (stereo not drawn)	?	i	14µM	i	i	?
COc1ccc(-c2cc(OC(=O)c3ccccc3C)c3c(C)oc(C)c3c(=O)c2)cc1	?	i	nt	i	nt	nt
O=C(CSc1nnnn1C1CCCC1)N1CCCc2ccccc21	i	i	i	i	i	10µM
O=C(COc1ccc(F)cc1)Nc1ccccc1C(=O)OCc1cc(=O)n2ccsc2n1	i	i	nt	i	nt	nt
Cn1nc(C(=O)Nc2nnc(C3CC3)s2)c2ccccc2c1=O	i	i	nt	i	i	13µM
Cc1nccn1S(=O)(=O)c1cc([N+](=O)[O-])ccc1Cl	i	i	i	i	i	?
Cn1ncc2c(Nc3cc(C(F)(F)F)ccc3Cl)ncnc21	i	i	nt	i	nt	nt
O=C1/C(=C/c2ccncc2)SC(=S)N1C1CCS(=O)(=O)C1 (stereo not drawn)	?	i	i	?	i	22µM
COc1ccc(NC(=O)CSc2c(C)nn(-c3nnc(C)c(=O)[nH]3)c2C)cc1	i	i	i	i	i	?
Cc1ccc(C(c2nnnn2Cc2ccccc2)N2CCN(Cc3ccccc3)CC2)cc1 (stereo not drawn)	i	i	i	i	?	22µM
O=C(CSc1nc(O)cc(=O)[nH]1)N1CCCc2ccccc21	?	i	18µM	i	i	22µM
SMILES	Tau ThT inhib	Tau fluor counter	HPGD inh	Tau fibril FP	NPSR antagonist	ALDH1A1 block
COc1ccc(S(=O)(=O)N(NC2=NS(=O)(=O)c3ccccc32)C(=O)C(C)C)cc1	i	i	nt	i	i	i
CCc1cc(C(=O)N2CCCC(CNS(=O)(=O)c3cccs3)C2)n(C)n1 (stereo not drawn)	i	i	nt	i	i	5µM
c1ccc2sc(N3CCOCC3)nc2c1	i	i	i	i	i	i
COC(=O)c1ccc(NC(=O)CN2CCN(S(=O)(=O)c3cc(Cl)ccc3OC)CC2)cc1	i	i	i	i	i	2µM
CC(=O)C1=C(O)C(=O)N(CCNCCO)C1c1ccccc1 (stereo not drawn)	i	i	i	i	i	i
CC(C)N(CC(=O)Nc1ccc(Cl)cc1C(F)(F)F)C(=O)CCl	i	i	nt	i	i	1.8µM
CCc1nnc(NS(=O)(=O)c2ccc(NC(=S)NC(=O)c3ccncc3)cc2)s1	nt	i	nt	i	i	nt
Cc1ccc(Cn2nnc3c(=O)n(Cc4cc(C)ccc4C)cnc32)cc1	i	i	4µM	i	i	i
COc1cc(OC)c(OC)cc1/C=C/c1nc2cc3ccccc3cc2c(=O)n1-c1ccccc1Br	i	?	nt	i	nt	nt
CC(C)(C)C1=CC(=Nc2ccccc2N)C=C(C(C)(C)C)C1=O	i	i	i	i	i	i
COc1cc(C(=O)Nc2cnc(NC(=O)C(C)C)cc2C)cc(OC)c1OC	i	i	i	i	i	i
COc1ccc2ncc3c(-c4ccccc4)nn(-c4ccc(C)c(C)c4)c3c2c1	i	i	nt	i	nt	nt
COc1ccc(C)cc1NC(=O)CCC(=O)Nc1ccc2nc(N3CCN(C)CC3)cc(C)c2c1	?	i	?	i	i	?
O=S(=O)(Nc1ccc(Cl)cc1)c1cccc(S(=O)(=O)c2ccc(Cl)c(Cl)c2)c1	i	?	nt	11.2µM	nt	nt
C(=C\c1nccc2c1[nH]c1ccccc12)/c1ccccc1	?	20µM[quencher]	nt	i	?	nt
C=CCNc1nnc(SC2CC(=O)N(c3ccc(OC)cc3)C2=O)s1 (stereo not drawn)	?	i	?	i	i	2µM
C=CCSc1nnc2nc3c(nn12)c1cc(C)ccc1n3CC=C	28µM	i	i	i	?	?
Cc1nc(NC(=O)CC(C)C)sc1-c1csc(Nc2ccc(Cl)cc2)n1	?	11µM[quencher]	?	i	i	?
CCOC(=O)C1CCCN(C2CC(=O)N(c3ccc(C)cc3)C2=O)C1 (stereo not drawn)	i	i	i	i	i	i
CCN(CC)c1ccc(NC(=O)c2nc3nc(C)cc(C(F)F)n3n2)cc1	?	i	22µM	i	?	11µM
CCOC(=O)N1CCN(Cc2nc3c(c(=O)[nH]c(=O)n3C)n2CCCc2ccccc2)CC1	i	i	i	i	i	?
COCCN=C1Sc2nc3cc(C)c(C)cc3cc2CN1Cc1cccs1	i	i	nt	i	i	nt
CCOC(=O)c1ccccc1NC(=O)N1CCCN(S(=O)(=O)c2ccc3c(ccn3CC)c2)CC1	i	i	nt	i	nt	nt
CCc1sc(/C=C(/C#N)C(N)=S)cc1[N+](=O)[O-]	28µM	?	nt	?	i	2.2µM
CCCCNS(=O)(=O)c1ccc(NC(=O)c2c(-c3ccccc3Cl)noc2C)cc1	i	?	i	i	i	i
SMILES	Tau ThT inhib	Tau fluor counter	HPGD inh	Tau fibril FP	NPSR antagonist	ALDH1A1 block
Cc1nn(Cc2c(Cl)cccc2Cl)c(C)c1NC(=O)CCCn1nc([N+](=O)[O-])c(Cl)c1C	i	i	i	i	i	6.3µM
O=C1CC(N2CCN(c3ccc(Cl)c(Cl)c3)CC2)C(=O)N1 (stereo not drawn)	i	i	i	i	i	?
COc1cc(/C=C/C(=O)Nc2cc(S(=O)(=O)N3CCOCC3)ccc2N2CCCC2)cc(OC)c1OC	i	i	nt	i	i	11.2µM
CCNC(=O)N1CCOCC1	i	i	i	i	i	i
CN(C)C/C(Cl)=C(\Cl)c1ccccc1	i	i	i	i	i	7.1µM
Cc1cc(C)c(S(=O)(=O)NCc2ccncc2)c(C)c1	i	i	i	i	i	i

Screening results from PubChem BioAssay.
